# Measurements as given in the supplement of paper PMC9135407.
# Several values for one entry are separate records, joined by “and”; a condition that tells them apart may be missing. Equal entries are not always repeated. Structures can show the parent of a compound that is named as a salt. The whole screen tested about 5,800 compounds, of which about 620 (11%) showed activity. Only a selection was taken, and actives are over-represented in it overall. Values without a mark were called inactive.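 Rule for the calls: active = score above a cut-off or among the top three wells of a plate; in these data no inactive exceeds 0.85.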
# Tested on: primary human hepatic stellate cells (donor 1)
# Test: scaled lipid accumulation score (0 = DMSO-like, 1 = nortriptyline-like); higher = stronger HSC inactivation (lipid re-accumulation), active = hit call of the paper
# Conditions: 48 h
# [1] = library stock concentration: 1 mM
# [2] = library stock concentration: 10 mM
# [3] = library stock concentration: 3.33 mM
# [4] = library stock concentration: 80 uM
# [5] = library stock concentration: 400 uM
# [6] = library stock concentration: 2 mM
smiles,measurement,setting,value
CC(=O)N[C@@H](CSC/C=C(\C)CC/C=C(\C)CCC=C(C)C)C(=O)O [Acetyl (N)-s-farnesyl-l-cysteine],scaled lipid accumulation score,library stock concentration: 13.6 mM,≤ -0.021
CC(=O)N[C@@H](CSC/C=C(\C)CC/C=C(\C)CCC=C(C)C)C(=O)O [N-acetyl-S-farnesyl-L-Cysteine],scaled lipid accumulation score,[1],≤ 0
CS(=O)(=O)Nc1c(O)ccc2c1CCCC2C1=NCCN1 (stereo not drawn),scaled lipid accumulation score,[2],0.027
COc1cc(C=C(C#N)C(N)=O)cc(CSc2nc3ccccc3s2)c1O [Tyrphostin AG-825],scaled lipid accumulation score,library stock concentration: 12.6 mM,0.042
"c1cc(-c2cnn3cc(-c4ccc(OCCN5CCCCC5)cc4)cnc23)ccn1 [AMPK Inhibitor, Compound C]",scaled lipid accumulation score,[3],≤ 0
Cc1cnc(Nc2ccc(OCCN3CCCC3)cc2)nc1Nc1cccc(S(=O)(=O)NC(C)(C)C)c1,scaled lipid accumulation score,[4],0.07
same,scaled lipid accumulation score,[5],0.23
same,scaled lipid accumulation score,[6],0.765
same,scaled lipid accumulation score,[3],0.703
same,scaled lipid accumulation score,[2],0.345 and 0.579
c1cc(-c2cnn3cc(-c4ccc(OCCN5CCCCC5)cc4)cnc23)ccn1 [Dorsomorphin],scaled lipid accumulation score,[4],≤ 0
same,scaled lipid accumulation score,[5],≤ 0
same,scaled lipid accumulation score,[6],0.557
same,scaled lipid accumulation score,[2],0.469
c1ccc(-c2cnc(Nc3ccc(OCCN4CCCC4)cc3)s2)cc1 [Flt-3 Inhibitor III],scaled lipid accumulation score,[3],1.17 (active)
CCCCC[C@H](O)C/C=C1/C(=O)C[C@H](O)[C@@H]1C/C=C\CCCC(=O)O [.DELTA.12-Prostaglandin D2],scaled lipid accumulation score,[1],≤ 0
CCCCC/C=C\C/C=C\CC/C=C\CCCC(=O)O [Pinolenic Acid],scaled lipid accumulation score,[1],0.009
NC(=O)N1C(=O)/C(=C(\O)c2cccs2)c2cc(Cl)ccc21 [Tenidap],scaled lipid accumulation score,[2],≤ -0.001
O=C(O)c1cc(O)c2ccc(Cl)cc2n1 [7-Chlorokynurenic acid],scaled lipid accumulation score,[2],0.023
Cc1cnc(-c2ccccc2C(C)C)nc1NCc1ccc(-n2ccnn2)cc1,scaled lipid accumulation score,[3],≤ -0.009
same,scaled lipid accumulation score,[2],≤ 0
Nc1cc(N2CCCCC2)nc(N)[n+]1OS(=O)(=O)[O-] [Minoxidil sulfate],scaled lipid accumulation score,library stock concentration: 17.3 mM,≤ -0.021
C=CCCCCCCCCC(=O)O [Undecylenic acid],scaled lipid accumulation score,library stock concentration: 10.9 mM,≤ 0
O=S(=O)(c1cccc2c(I)cccc12)N1CCCNCC1 [listing 1 of 2 here],scaled lipid accumulation score,[2],0.931 (active)
CC1CN(S(=O)(=O)c2cccc3cnccc23)CCN1 (stereo not drawn),scaled lipid accumulation score,[2],0.164
O=S(=O)(c1cccc2cnccc12)N1CCCNCC1,scaled lipid accumulation score,[2],0.257
O=S(=O)(c1cccc2c(I)cccc12)N1CCCNCC1 [listing 2 of 2 here],scaled lipid accumulation score,[4],≤ -0.001
same,scaled lipid accumulation score,[5],≤ -0.001
same,scaled lipid accumulation score,[6],0.204
O=S(=O)(c1cccc2c(Cl)cccc12)N1CCCNCC1 [listing 1 of 2 here],scaled lipid accumulation score,library stock concentration: 15.4 mM,0.912 (active)
O=S(=O)(c1cccc2c(Cl)cccc12)N1CCCNCC1 [listing 2 of 2 here],scaled lipid accumulation score,[2],1.02 (active)
O=S(=O)(c1cccc2cnccc12)N1CCCNCC1 [Fasudil],scaled lipid accumulation score,library stock concentration: 6.9 mM,≤ -0.006
O=S(=O)(c1cccc2cnccc12)N1CCCNCC1 [Fasudil hydrochloride],scaled lipid accumulation score,[2],0.07
O=S(=O)(c1cccc2cnccc12)N1CCNCC1,scaled lipid accumulation score,[2],0.248
NCCNS(=O)(=O)c1cccc2c(Cl)cccc12 [A3 hydrochloride],scaled lipid accumulation score,[2],≤ 0
"O=S(=O)(c1cccc2c(I)cccc12)N1CCCNCC1 [ML-7, Hydrochloride]",scaled lipid accumulation score,[3],0.25
O=S(=O)(c1cccc2cnccc12)N1CCCNCC1 [Fasudil (HA-1077) HCl],scaled lipid accumulation score,[3],≤ 0
same,scaled lipid accumulation score,[2],0.14
O=c1[nH]ccc2c(S(=O)(=O)N3CCCNCC3)cccc12 [HA 1100 hydrochloride],scaled lipid accumulation score,[2],≤ -0.001
COCCOc1cc2nc[nH]c(=O)c2cc1OCCOC,scaled lipid accumulation score,[2],0.018
CCCCC[C@H](O)/C=C/[C@H]1C=CC(=O)[C@@H]1CCCCCCC(=O)O [Prostaglandin A1],scaled lipid accumulation score,[1],0.022 and 0.047
Nc1nc2c([nH]c(=O)n2[C@H]2C[C@H](O)[C@@H](CO)O2)c(=O)[nH]1 [8-hydroxy-2'-deoxy Guanosine],scaled lipid accumulation score,[1],≤ 0
C[C@@H]1CC(=O)NN=C1c1ccc(NN=C(C#N)C#N)cc1,scaled lipid accumulation score,[2],0.073
C[C@@H]1CC(=O)NN=C1c1ccc(NN=C(C#N)C#N)cc1 [Levosimendan],scaled lipid accumulation score,[3],≤ 0
same,scaled lipid accumulation score,[2],≤ 0
Cc1ccccc1/C=C/C1=NCCN1 [Metrazoline oxalate],scaled lipid accumulation score,[2],0.381
"CCCCCC(=O)/C=C/C=C\CCCCCCCC(=O)O [13-Keto-octadeca-9Z,11E-dienoic acid]",scaled lipid accumulation score,library stock concentration: 100 uM,0.012
"O=Cc1c2[nH]c3ccccc3c2cc2[nH]c3ccccc3c12 [6-Formylindolo [3,2-B] carbazole]",scaled lipid accumulation score,[1],≤ -0.02
NC(C(=O)O)c1ccc(C(=O)O)c(C(=O)O)c1 (stereo not drawn),scaled lipid accumulation score,[2],≤ -0.006
CN(C)c1cc2c(Nc3ccc4c(cnn4Cc4ccccc4)c3)ncnc2cn1,scaled lipid accumulation score,[2],0.524
Cc1c(NC(=O)OC[C@@H]2COCCN2)cn2ncnc(Nc3ccc4c(cnn4Cc4cccc(F)c4)c3)c12.Cl,scaled lipid accumulation score,[3],1.15 (active)
same,scaled lipid accumulation score,[2],1.2 (active)
Cc1nc2ccc(NC(=O)Nc3ccnc4cccnc34)cc2o1,scaled lipid accumulation score,[2],≤ -0.006
CC(=O)[C@]1(O)Cc2c(O)c3c(c(O)c2[C@@H](O[C@H]2C[C@H](N)[C@H](O)[C@H](C)O2)C1)C(=O)c1ccccc1C3=O [Idarubicin HCl],scaled lipid accumulation score,[3],0.288
same,scaled lipid accumulation score,[2],0.179
CC(=O)[C@]1(O)Cc2c(O)c3c(c(O)c2[C@@H](O[C@H]2C[C@H](N)[C@H](O)[C@H](C)O2)C1)C(=O)c1ccccc1C3=O,scaled lipid accumulation score,[2],0.372
CC(=O)[C@]1(O)Cc2c(O)c3c(c(O)c2[C@@H](O[C@H]2C[C@H](N)[C@H](O)[C@H](C)O2)C1)C(=O)c1ccccc1C3=O [Idarubicin],scaled lipid accumulation score,library stock concentration: 4 mM,0.387
same,scaled lipid accumulation score,[2],≤ -0.07
COc1cc(COc2cc(N)c(Cl)cc2C(=O)CCC2CCN(CCNS(C)(=O)=O)CC2)cc(OC)c1.Cl,scaled lipid accumulation score,[2],1.06 (active)
CCCCN1CCC(CCC(=O)c2cc(Cl)c(N)cc2OC)CC1,scaled lipid accumulation score,[2],0.511
COc1cc(N)c(Cl)cc1C(=O)CCC1CCN(CCNS(C)(=O)=O)CC1,scaled lipid accumulation score,[2],≤ 0
CC(C)(Cc1ccc2ccccc2c1)NC[C@@H](O)COc1cccc(Cl)c1C#N,scaled lipid accumulation score,[3],0.524
same,scaled lipid accumulation score,[2],0.023
CC(C)Oc1ccc(Cc2ccc(NC3=NCCN3)cc2)cc1,scaled lipid accumulation score,[1],0.221
"CN(C)C/C=C/C(=O)Nc1cc2c(Nc3ccc(F)c(Cl)c3)ncnc2cc1O[C@H]1CCOC1 [Afatinib  (TOVOK,  BIBW-2992) (10 mM)]",scaled lipid accumulation score,[2],0.256
CN(C)C/C=C/C(=O)Nc1cc2c(Nc3ccc(F)c(Cl)c3)ncnc2cc1O[C@H]1CCOC1,scaled lipid accumulation score,[4],0.425
same,scaled lipid accumulation score,[5],0.614
same,scaled lipid accumulation score,[2],0.544
"CN(C)C/C=C/C(=O)Nc1cc2c(Nc3ccc(F)c(Cl)c3)ncnc2cc1O[C@H]1CCOC1 [Afatinib  (TOVOK,  BIBW-2992) (0.4 mM)]",scaled lipid accumulation score,[5],0.318
CN(C)C/C=C/C(=O)Nc1cc2c(Nc3ccc(F)c(Cl)c3)ncnc2cc1O[C@H]1CCOC1 [Afatinib (BIBW2992)],scaled lipid accumulation score,[2],0.323
CN(C)CC=CC(=O)Nc1cc2c(Nc3ccc(F)c(Cl)c3)ncnc2cc1OC1CCOC1 (stereo not drawn),scaled lipid accumulation score,[6],0.855 (active)
"CN(C)C/C=C/C(=O)Nc1cc2c(Nc3ccc(F)c(Cl)c3)ncnc2cc1O[C@H]1CCOC1 [Afatinib  (TOVOK,  BIBW-2992) (2 mM)]",scaled lipid accumulation score,[6],1.29 (active)
CN(C)CC=CC(=O)Nc1cc2c(Nc3ccc(F)c(Cl)c3)ncnc2cc1O[C@H]1CCOC1 [Afatinib (BIBW2992)],scaled lipid accumulation score,[3],1.12 (active)
Cc1cc(/C(=C/Nc2ccc(Cl)cc2)C(=O)Nc2ccc(Cl)cc2)on1,scaled lipid accumulation score,[2],0.332
"CCCCCC#CCC#CCCCCCCCC(=O)O [9,12-Octadecadiynoic Acid]",scaled lipid accumulation score,[1],0.001
Cc1c(C)c2c(c(C)c1O)CCC(C)(CCCC(C)CCCC(C)CCCC(C)C)O2 (stereo not drawn) [Alpha-tochopherol],scaled lipid accumulation score,[2],≤ 0
COc1cc(C[C@H]2C(=O)OC[C@@H]2Cc2ccc(OC)c(OC)c2)ccc1O [Arctigenin],scaled lipid accumulation score,[2],≤ -0.006
C/C(=N\NC(=O)C1C(=O)NCC1c1ccccc1)c1cccc(Br)c1 (stereo not drawn),scaled lipid accumulation score,[2],≤ -0.001
CCOC(=O)C1=C(N)Oc2ccc(Br)cc2C1C(C#N)C(=O)OCC (stereo not drawn),scaled lipid accumulation score,[3],0.391
same,scaled lipid accumulation score,[2],0.006
CCOC(=O)C1=C(N)Oc2ccc(Br)cc2[C@H]1[C@H](C#N)C(=O)OCC,scaled lipid accumulation score,[2],1.15 (active)
CCCCCCCCCCCCCCCC(=O)OCC(O)C1OC(=O)C(O)=C1O [L-Ascorbyl 6-palmitate],scaled lipid accumulation score,[3],0.009
same,scaled lipid accumulation score,[2],≤ 0
CC1(CN2CCC(n3c(=O)[nH]c4ccccc43)CC2)OCc2ccccc2-n2cccc21 (stereo not drawn),scaled lipid accumulation score,[2],0.057
O=C(Nc1cc(Cl)cc2c1[nH]c1cnccc12)c1cccnc1 [IKK Inhibitor X],scaled lipid accumulation score,[3],≤ 0
COc1cc2c(Nc3ccc(NC(=O)c4ccccc4)cc3)ncnc2cc1OCCCN1CCOCC1 [listing 1 of 4 here],scaled lipid accumulation score,[2],1.03 (active)
COc1cc2c(Nc3ccc(NC(=O)c4ccccc4)cc3)ncnc2cc1OCCCN1CCOCC1 [listing 2 of 4 here],scaled lipid accumulation score,[3],1.06 (active)
same,scaled lipid accumulation score,[2],1.11 (active)
C#Cc1cccc(Nc2ncnc3cc(OC)c(OCCCCCCC(=O)NO)cc23)c1,scaled lipid accumulation score,[3],0.652
same,scaled lipid accumulation score,[2],0.306
COc1cc2c(N3CCN(C(=O)Nc4ccc(OC(C)C)cc4)CC3)ncnc2cc1OCCCN1CCCCC1 [Tandutinib (MLN518)],scaled lipid accumulation score,[3],0.295
same,scaled lipid accumulation score,[2],0.406
COc1cc2c(N3CCN(C(=O)Nc4ccc(OC(C)C)cc4)CC3)ncnc2cc1OCCCN1CCCCC1 [listing 1 of 2 here],scaled lipid accumulation score,[2],1.24 (active)
COc1cc2ncnc(Nc3ccc(NC(=O)c4ccccc4)cc3)c2cc1OC [Aurora Kinase Inhibitor II],scaled lipid accumulation score,[3],≤ 0
COc1cc2c(N3CCN(C(=O)Nc4ccc(OC(C)C)cc4)CC3)ncnc2cc1OCCCN1CCCCC1 [listing 2 of 2 here],scaled lipid accumulation score,[5],0.045
same,scaled lipid accumulation score,[6],0.538
same,scaled lipid accumulation score,[2],0.65
COc1cc2c(Nc3ccc(NC(=O)c4ccccc4)cc3)ncnc2cc1OCCCN1CCOCC1 [listing 3 of 4 here],scaled lipid accumulation score,[2],1.14 (active)
COc1cc2ncnc(N3CCN(C(=O)Nc4ccc(Oc5ccccc5)cc4)CC3)c2cc1OC [PDGF Receptor Tyrosine Kinase Inhibitor III],scaled lipid accumulation score,[3],≤ 0
COc1cc2c(Nc3ccc(NC(=O)c4ccccc4)cc3)ncnc2cc1OCCCN1CCOCC1 [listing 4 of 4 here],scaled lipid accumulation score,[4],≤ -0.001
same,scaled lipid accumulation score,[5],≤ -0.009
same,scaled lipid accumulation score,[6],0.256
C#Cc1cccc(Nc2ncnc3cc(OCCOC)c(OCCOC)cc23)c1 [Erlotinib],scaled lipid accumulation score,library stock concentration: 5.1 mM,≤ -0.006
COc1cc2ncnc(N3CCN(C(=O)Nc4ccc(Oc5ccccc5)cc4)CC3)c2cc1OC,scaled lipid accumulation score,[4],≤ -0.001
same,scaled lipid accumulation score,[5],≤ -0.001
same,scaled lipid accumulation score,[6],≤ -0.001
same,scaled lipid accumulation score,[2],≤ -0.001
C#Cc1cccc(Nc2ncnc3cc(OCCOC)c(OCCOC)cc23)c1 [Erlotinib HCl (OSI-744)],scaled lipid accumulation score,[3],≤ 0
same,scaled lipid accumulation score,[2],≤ 0
C#Cc1cccc(Nc2ncnc3cc(OCCOC)c(OCCOC)cc23)c1,scaled lipid accumulation score,[4],≤ -0.009
same,scaled lipid accumulation score,[5],≤ -0.009 and ≤ -0.005
same,scaled lipid accumulation score,[6],≤ -0.009 and ≤ -0.005
same,scaled lipid accumulation score,[2],0.052 and 0.04
